# High-throughput results (PubChem BioAssay)
# FBW7 activator: activators of human E3 ligase FBW7; hit rate 0.13% among 650,000; normalized activity (activation), % at 26.1 µM; Q969H0; AlphaScreen FBW7–phospho-cyclin E peptide binding, activator screen; in the data active = normalized activity above about 1.9%;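 also: purified mutant Fbw7 with reduced substrate affinity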
# GPR151 ag: activates the human receptor GPR151; PathHunter beta-arrestin GPR151 cells, luminescence; AID 1508602; hit rate 1% among 650,000; activation, % at 11.2 µM; in the data active = activation above about 4.9%;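 also: 0% = median of compound wells and 100% = cells with positive control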
# MITF inh: inhibitors of human MITF. AID 1259374. hit rate 0.91% among 650,000. O75030. inhibition, % at 2.6 µM. AlphaScreen MITF homodimerization, bead proximity signal; in the data active = inhibition above about 50%;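 also: 0% = vehicle wells with protein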
# TEAD-YAP inh: TEAD-YAP interaction inhibition | inhibition, % at 9.12 µM | hit rate 1.4% among 640,000 | HEK-TIYL cells, TEAD-Gal4/YAP UAS-luciferase luminescence; in the data active = inhibition above about 32%;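 also: 0% = median of test compound wells and 100% = reference inhibitor wells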
# Starred values were filed as active, the others as inactive; . = no result shown. Only some compounds are listed: those with a hit (about 3.5% of all), similar ones and a draw of the others.
SMILES,FBW7 activator,GPR151 ag,MITF inh,TEAD-YAP inh
COC(=O)c1ccc2nc(Nc3nc4ccc(OC)cc4s3)sc2c1,0,1,-3,49*
CC(=O)Nc1ccnn1C1CCN(Cc2cnc(-c3ccccc3)s2)CC1,0,-5,-1,67*
C=CCNCCCOc1ccc(C(C)C)c(C)c1,0,-3,37,42*
CS(=O)(=O)Nc1ccc(-c2cnc3cccc(Nc4cncnc4)c3c2)cc1,0,-2,3,-25
Cc1cccc(OCC(=O)Nc2ccc(-c3nc4ncccc4o3)cc2C)c1,0,0,6,1
O=C1c2ccccc2-c2onc3c(N4CCCCC4)cc(Nc4ccccc4)c1c23,0,-1,40,7
CSc1cccc(NC(=O)C(C)NS(=O)(=O)c2cc(Cl)ccc2Cl)c1 (stereo unspecified),0,1,-4,-3
CCCCCC/C=C/C=C\CCCCCCCC(=O)O,.,4,-6,.
c1csc(CCNc2ncnc3sc4c(c23)CCC4)c1,0,2,21,37*
COc1cccc(Nc2nc(N3CCN(C)CC3)nc3c2cnn3C)c1,1,4,18,43*
COc1cccc(CN2CCc3ccccc3C2)c1,0,1,25,0
Cc1nn(C)c(C)c1-c1cc(NCCc2ccc(O)cc2)nc(N)n1,0,3,10,37*
CCn1c(O)c(C=Nc2ccccc2Cl)sc1=S,0,0,-3,32*
OCC1CCCN1c1cc(Nc2ccccc2)ncn1 (stereo unspecified),0,-1,12,-23
CCC(=O)c1ccc(OC(=O)c2ccc(F)cc2)cc1,0,-2,-2,9
COc1ccc2c(c1)CC(c1nc3ccc(-c4cn[nH]c4C)cc3c(=O)[nH]1)CO2 (stereo unspecified),0,0,4,32*
COc1ccc(-c2nc(NCCc3ccc(O)cc3)c3ncn(C(C)C)c3n2)cn1,0,-1,5,65*
COc1cc(Nc2nc(Nc3ccncn3)nc3c2ncn3-c2ccccc2)cc(OC)c1OC,0,-2,5,-6
COc1ccccc1-n1c(SCC(=O)Nc2nccs2)nnc1-c1ccncc1,0,-2,10,62*
COc1cc(/C=C2\Oc3c(ccc(O)c3CN3CCCC3)C2=O)cc(OC)c1OC,0,1,-1,32*
COc1ccc(Cn2c(O)c(/C=C3\C=CC=N3)c(=O)[nH]c2=O)cc1,0,1,18,3
COc1ccc(C2CC(=O)C3=C(C2)NC(C)=C(C(=O)OCC(C)C)C3c2cc(OC)ccc2OC)cc1 (stereo unspecified),0,-2,1,8
N/C(=N\N=C\c1cccc([N+](=O)[O-])c1)c1ccccn1,0,-4,-2,43*
Cc1ccc2nc(/C(C#N)=C/c3ccccc3O)[nH]c2c1,0,-9,6,97*
O=C(Nc1cccc(C(F)(F)F)c1)c1ccc(Cl)c([N+](=O)[O-])c1,0,-1,4,62*
SMILES,FBW7 activator,GPR151 ag,MITF inh,TEAD-YAP inh
Cc1sc(NC(=O)c2ccco2)c(C(c2cccnc2)N2CCC(Cc3ccccc3)CC2)c1C (stereo unspecified),0,-1,4,35*
O=C(Nc1cccc([N+](=O)[O-])c1)C12CCC(CC1)C2,0,-1,-5,-6
CCN(CC)C(=O)C1CCCN(c2nc(NCCCN3CCCC3=O)c3ncn(-c4ccsc4)c3n2)C1 (stereo unspecified),0,1,8,35*
COc1ccc(C(=O)O)cc1S(=O)(=O)Nc1nc(-c2cccs2)cs1,0,1,-1,-17
O=C1C2C3C=CC(C3)C2C(=O)N1c1cccc(Oc2c(F)c(F)c(Oc3cccc(N4C(=O)C5C6C=CC(C6)C5C4=O)c3)c(F)c2F)c1 (stereo unspecified),1,-1,19,1
COc1ccccc1N1CCN(C(=O)CSc2nc3ccccc3c(=O)n2CCC(=O)NC2CCCCC2)CC1,0,2,-9,46*
CCC(C)n1c(SCc2ccccc2Cl)nc2ccsc2c1=O (stereo unspecified),0,1,1,51*
CC(=O)Nc1ccc(NC(=O)CN(c2ccc(C(C)C)cc2)S(C)(=O)=O)cc1,0,-1,-14,-47
Clc1cccc(/C=N/Nc2ncnc3nc[nH]c23)c1,0,-5,4,58*
Nc1nnc(SCc2ccc(Br)cc2)s1,0,-1,14,-4
Cn1c(C(=O)NCCc2ccccc2)cc2sccc21,0,-2,2,41*
C/C(=N\Nc1nc2ccccc2s1)c1ccc(F)cc1,0,1,2,34*
CCOC(=O)c1c(NC(=O)COc2ccc(CC)cc2)sc2c1CCC2,1,0,2,-8
COc1ccc(Cc2nnc(N/N=C/c3cc([N+](=O)[O-])ccc3O)[nH]c2=O)cc1OC,0,2,115*,-2
COc1ccc(-c2nc(Nc3ccc(NC(C)=O)cc3)c3ncn(-c4ccsc4)c3n2)cn1,0,3,9,51*
CC1CCCC(NC(=O)c2ccc3c(c2)N(Cc2cccc(Cl)c2)C(=O)CS3)C1C (stereo unspecified),0,0,-14,4
O=c1c2ccccc2ncn1-c1ccc([N+](=O)[O-])cc1[N+](=O)[O-],0,-1,13,49*
O=C(NN1C(=O)C2C3C=CC(C3)C2C1=O)c1ccc(Cl)cc1Cl (stereo unspecified),0,0,12,-2
Cc1ccc2cc3cc(C(=O)N4CCN(C)CC4)oc3nc2c1,0,1,-22,45*
N=C1SCC(=O)N1c1ncc(Cc2cccc(C(F)(F)F)c2)s1,0,-2,10,23
O=C(NCc1ccc2c(c1)OCO2)C(=O)Nc1ccccc1,0,-1,16,-22
OCC1CCCN1c1nc(NCCc2ccc(O)cc2)c2ncn(-c3ccsc3)c2n1 (stereo unspecified),0,-2,6,19
COc1ccc(Cl)cc1NC(=O)N1CCC(Cn2cnc3ccccc32)CC1,0,2,47,-5
COc1ccc(-c2nc(NCCc3ccc(O)cc3)c3ncn(-c4ccccc4)c3n2)cc1,0,2,17,24
COC(=O)c1cc(S(=O)(=O)Nc2cccc(C)c2)cn1C,0,2,8,1
SMILES,FBW7 activator,GPR151 ag,MITF inh,TEAD-YAP inh
CCN(CC)c1ccc(/C=C/c2nc3ccccc3s2)cc1,-1,-1,-10,64*
O=C(O)c1ccc2c(c1)C1C=CCC1C(c1ccc([N+](=O)[O-])cc1)N2 (stereo unspecified),0,-2,84*,15
CCOc1ccccc1NC(=O)C(C)N(c1ccc(Cl)cc1)S(C)(=O)=O (stereo unspecified),0,-1,3,6
CC12CC3CC(C1)CC(C(=O)Nc1nn[nH]n1)(C3)C2,0,-1,-1,8
CC(C)n1cnc2c(NCc3cccnc3)nc(-c3ccc(C(N)=O)cc3)nc21,0,0,26,39*
Nc1cccc(-c2nc(NCCCN3CCCC3=O)c3ncn(-c4ccccc4)c3n2)c1,0,0,5,59*
C=CCc1cccc(C)c1OCCCN1CCN(C)CC1,0,-2,43,0
COCCOC(=O)C1=C(C)NC(=O)CC1c1cccc(Cl)c1Cl (stereo unspecified),0,0,-3,-7
Cc1cccc(-n2c(SCC(=O)N3CCCC3)nnc2-c2ccoc2C)c1C,0,2,-2,-2
